In the library only some 2.2% were active in any assay of this set; here they are far more common.
FUS suppressor: FUS proteinopathy suppression in yeast; S. cerevisiae FUS-expressing, growth rescue, OD600, 24 h; Potency, µM (doses to about 76.6 µM), usual class: activators; 390,000 compounds, 0.24% hits;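 also: plate controls were DMSO vehicle for no effect and reference control for full effect; nearly all actives have a fitted effect of over 55% in size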
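Read-out: OD at 600 nm after 24hr at 30C, reporting rescue of FUS-induced yeast toxicity. Cells at OD 0.005 in galactose (2%) minimal medium; compounds tested in a dilution series; CP55940 titration from 92uM final as control.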
ERG-DNA inh: ERG Ets/DNA interaction inhibition | fluorescence polarization, His-ERG Ets domain / labelled DNA | Potency, µM (highest dose often 76.9 µM), without a hit: at the top dose FP activity, negative = inhibition, most hits filed as inhibitors | 370,000 compounds, 0.028% hits; active = well fitted inhibition curve with a large enough effect in the polarisation, with a control signal flat; inconclusive = small, poorly fitted or top-dose-only effect, or effect the other way, or a change in a side signal; inactive = no such curve, though single readings can be large or run the other way; the % refers to the polarisation;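 also: polarization taken with two DNA probes labelled with fluorescein and Texas red; % of control where 0% means no effect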
Target sequence (P11308 whole entry, looked up, the tested form may be a part): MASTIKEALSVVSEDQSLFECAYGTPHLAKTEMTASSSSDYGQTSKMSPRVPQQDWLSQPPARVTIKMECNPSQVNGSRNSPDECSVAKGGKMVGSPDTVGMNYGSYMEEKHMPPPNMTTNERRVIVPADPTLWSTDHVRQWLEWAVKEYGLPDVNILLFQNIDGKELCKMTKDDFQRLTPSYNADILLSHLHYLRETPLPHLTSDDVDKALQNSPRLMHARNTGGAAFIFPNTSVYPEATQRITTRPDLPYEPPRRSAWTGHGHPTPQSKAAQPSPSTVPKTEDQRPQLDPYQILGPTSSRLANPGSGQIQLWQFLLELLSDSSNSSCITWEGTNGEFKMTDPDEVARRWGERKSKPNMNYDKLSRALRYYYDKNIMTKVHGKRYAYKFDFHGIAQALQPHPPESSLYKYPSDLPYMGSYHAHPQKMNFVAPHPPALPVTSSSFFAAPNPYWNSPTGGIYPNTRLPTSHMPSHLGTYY
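His-tagged ERG Ets domain (1 uM in the protein solution; 300mM KCl, 50mM Tris-HCl, 1mM EDTA, 1mM DTT, pH 7.5) received compound, then a probe mix of 5 nM fluorescein-DNA and 100nM Texas-615-DNA. Fluorescence polarization was read for both dyes.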
aSyn yeast inh: inhibitors of alpha-synuclein toxicity in yeast; Yeast expressing alpha-synuclein, growth rescue, BacTiter-Glo, 24 h; Potency, µM (series often up to 46.1 µM), for the others: at the top dose growth rescue (activation), most hits filed as activators; 370,000 compounds, 0.14% hits; also: % of control where 0% means no effect; nearly all actives have a fitted effect of over 65% in size
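Rescue of yeast growth: cells expressing toxic alpha-synuclein, induced in galactose at OD600 0.02, incubated with compound 24 h at 30 C. ATP luminescence quantified growth; inhibitors of toxicity appear as activators.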
TDP43 rescue: inhibitors of TDP-43 toxicity in yeast. AID 652104. Potency, µM (top dose mostly 46.1 µM), without a hit: at the highest dose growth rescue (activation), hits mostly activators. TDP-43 expressing yeast growth rescue, BacTiter-Glo, 24 h. 410,000 compounds, 1.8% hits; also: % of control where 0% means no effect; nearly all actives have a fitted effect of over 50% in size
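Yeast expressing TDP-43 (pregrown in raffinose, seeded at OD600=0.02 in galactose medium) exposed to compounds 24 hr at 30 deg C. Growth read by BacTiter-Glo luminescence; rescue of toxicity appears as increased signal.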
Mito fusion yeast: inhibitors of mitochondrial division or activators of mitochondrial fusion; S. cerevisiae fusion-defective mutant growth rescue, CellTiterGlo 48 h; Potency, µM (highest dose often 46.1 µM), inactives show top-dose growth rescue (activation), most hits filed as activators; 320,000 compounds, 0.23% hits; AID 485298; also: % of control where 0% means no effect; nearly all actives have a fitted effect of over 45% in size
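Luminescent cell viability in 1536-well qHTS format served as the measure of rescued growth in ts fusion-mutant S. cerevisiae cultured on non-fermentable YPEG for 48 hours at 37C.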
Abeta rescue: A-beta toxicity reversal in yeast. yeast expressing A-beta42, growth rescue, OD600, 48 h; response scale: 0% DMSO, 100% iron-clioquinol control. Potency, µM (titrated, usually from 46.1 µM), usual class: activators. 410,000 compounds, 0.063% hits; also: nearly all actives have a fitted effect of over 55% in size
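Yeast growth medium received pinned compounds, then yeast cells expressing toxic A-beta were added; plates incubated at 30 C for 48 hr. Growth read as absorbance at 600 nm, normalized to DMSO and equimolar FeCl3 plus clioquinol controls.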
* marks the source's active call; other numbers are inactive results; i = inactive; ? = inconclusive; nt = not tested or not shown; ! = not confirmed by another sample; [ ] = dose if it differs, or a comment. Unless noted, calls follow the shape of the dose curve; as a rule, active = well fitted curve in the direction sought with a large enough effect; inconclusive = small, poorly fitted or top-dose-only effect, or another doubt; inactive = no such curve, though single readings can be large; an effect the other way counts as inactive or inconclusive. Potency is read from the fitted curve at half-maximal effect.

SMILES	FUS suppressor	ERG-DNA inh	aSyn yeast inh	TDP43 rescue	Mito fusion yeast	Abeta rescue
CC(=O)c1c(O)c2ccccc2n(C)c1=O	i	7.7%	6.5%	-70.1%	-2.5%	i
COc1cccc(C(C)(O)c2nc(-c3ccccc3)cs2)c1 (centres undefined)	i	nt	-2.4%	?	nt	?
Cc1ccc(N(CC(=O)N2CCN(c3cc(C)ccc3C)CC2)S(=O)(=O)c2c(C)nn(C)c2C)cc1	?	-0.7%	nt	35.5µM*	nt	i
O=C(c1cc(F)c(F)cc1Cl)N1CCN(c2ccc([N+](=O)[O-])c3ncccc23)CC1	i	-5.9%	-11.5%	?	-0.1%	i
O=c1cc2c(nn1Cc1ccccc1Cl)-c1ccccc1CC2	i	6.2%	9.0%	24.3%	20µM*	i
O=C(c1ccc2c(c1)OCO2)N1CCN(S(=O)(=O)c2ccc(Br)cc2Cl)CC1	i	-12.5%	13.5%	17.8µM*	19.1%	i
COc1cccc(OC)c1-c1nn2c(-c3ccccc3Cl)nnc2s1	?	-9.5%	-0.6%	15.8µM*	4.0%	i
CC(=O)N1CCN(c2nc3c(C)ccc(Cl)c3s2)CC1	i	9.4%	nt	?	nt	i
Fc1cccc(Cc2c(-c3ccco3)nc3c(Cl)cc(C(F)(F)F)cn23)c1	i	nt	12.0%	12.6µM*	nt	i
O=C(NC1=NCCS1)c1cc(-c2ccc(F)cc2)nc2ccccc12	nt	0.5%	-33.4%	8.6%	3.1%	i
O=C(O)c1cccnc1SCc1cccc(Cl)c1	i	-12.7%	8.8%	35.5µM*!	-6.0%	i
CCOC(=O)c1cnc(NCc2ccccc2)nc1C	i	1.3%	nt	7.08µM*	0.4%	i
N#CCSc1nc2c(cc1C#N)CCCCCC2	i	5.8%	14.4%	15.8µM*	11.5%	i
CCOC(=O)c1c(N)sc2c(NC(C)=O)cccc12	i	3.3%	-2.0%	6.6%	-0.1%	i
O=C(COc1ccc(Br)cc1)N(Cc1nnc(-c2ccccc2Cl)o1)C1CC1	?	nt	?	20µM*	nt	i
COc1ccccc1C/C(N)=N/OC(=O)COc1cccc2ccccc12	i	0.2%	9.4%	-0.1%	3.2%	i
O=C(Nc1cccs1)Nc1ccc(F)cc1F	i	1.2%	-15.0%	14.1µM*!	9.8%	i
CC(=NO)c1ccc2c(c1)C(=NO)c1ccccc1-2	nt	nt	8.7%	12.6µM*	nt	i
CCOC(=O)c1ccc(S(=O)(=O)Nc2cc(C(C)(C)C)no2)cc1	i	-5.7%	17.9%	12.6µM*	3.2%	i
CCOC(=O)c1cnc2ccc(OCC)cc2c1N1CCN(c2ccccc2F)CC1	?	8.5%	nt	15.8µM*	nt	i
COc1ccc(NC(=O)c2cc(C3CC3)nc3c2c(C)nn3-c2ccc(C)cc2)cc1OC	i	5.8%	nt	2.9%[9.22 µM]	nt	i
Cn1c(Cc2cccs2)nnc1SCC(=O)Nc1ccc2c(c1)OCO2	i	nt	nt	nt	nt	nt
Cc1cccc(-c2noc(CNC(=O)c3ccc(C)cc3C)n2)c1	i	-6.7%	nt	2.4%	nt	i
O=C1CSC(=S)N1c1ccc(F)c(Cl)c1	i	87.5%	15.7%	25.1µM*	14.0%	?
Cc1ccc(S(=O)(=O)Nc2cccc(-c3ccc(N4CCCCCC4)nn3)c2)cc1C	22.4µM*	-1.9%	-0.1%	-2.6%	0.0%	nt
SMILES	FUS suppressor	ERG-DNA inh	aSyn yeast inh	TDP43 rescue	Mito fusion yeast	Abeta rescue
COc1cccc(C(O)c2nc(-c3ccncc3)cs2)c1 (centres undefined)	i	nt	-5.3%	24.6%	nt	i
COc1ccc(-c2nn(C)c3sc(C(=O)N4CCOCC4)cc23)cc1OC	i	-1.0%	1.2%	12.5%	10.5%	i
COc1ccc(Oc2c(Cl)cnn(-c3cc(C)cc(C)c3)c2=O)cc1	i	nt	nt	nt	nt	nt
CCN(CC)c1ccc(NS(=O)(=O)c2ccc(-c3coc(C)n3)cc2)c(C)c1	i	-1.8%	?	7.8%	nt	i
CCC(C)NC(=O)CN1C(=O)c2cccnc2Sc2ccccc21 (centres undefined)	i	2.8%	nt	-6.1%	nt	i
CC(C)[C@@H]1CC[C@@H](C)c2c(-c3ccccc3)n[nH]c21	i	0.0%	?	11.2µM*	-18.6%	i
CC1(C(=O)NS(=O)(=O)c2cccc(F)c2)CCN1C(=O)c1ccccc1CCc1ccccc1 (centres undefined)	i	nt	-26.2%	?	nt	i
O=C(CCC1CCCCC1)Nc1ccccc1-c1ccccc1	i	-9.8%	-10.0%	14.1µM*	3.2%	i
Cc1ccc(C)c(OCCn2c(C3CC(=O)N(Cc4ccc(F)cc4)C3)nc3ccccc32)c1 (centres undefined)	?	-1.6%	nt	35.5µM*	nt	i
CCOC(=O)c1c(N)sc2c(O)c(Br)ccc12	i	-2.3%	-21.5%	11.2µM*	5.3%	i
Oc1oc(-c2ccco2)nc1C=Nc1cccc(Cl)c1	i	-4.6%	-12.4%	28.4%	-6.0%	i
COc1cc(NC(=O)Cn2ncc3c([nH]c4ccc(C)cc43)c2=O)cc(OC)c1OC	i	2.4%	nt	12.4%	nt	i
O=C(C1COc2ccccc2O1)N1CCN(c2nc3ccccc3s2)CC1 (centres undefined)	i	-11.4%	7.1%	11.2µM*	1.3%	i
CCCNC(=S)Nc1cccc(C(F)(F)F)c1	i	2.8%	-2.5%	-14.7%	-2.7%	i
O=C(Nc1sc2c(c1C(=O)NCc1ccco1)CCCC2)c1cc(=O)c2cc(Cl)ccc2o1	i	7.6%	nt	20.6%	nt	i
N/C(=N\OC(=O)c1ccncc1)c1cccc([N+](=O)[O-])c1	i	-1.1%	5.4%	?	3.2%	i
OCc1cnc(SCc2cccc(F)c2)n1Cc1ccc(F)cc1	i	0.5%	-3.7%	-4.7%	nt	i
CCc1ccc(Sc2cc(C(=O)NCCCN3CCCC(C)C3)c3ccccc3n2)cc1 (centres undefined)	i	9.8%	6.9%	18.7%	nt	i
CC(C)(C)OC(=O)NCCCC[C@H](NC(=O)c1nc[nH]c1C(=O)NC1CCN(C(=O)OC(C)(C)C)CC1)C(=O)OC(C)(C)C	14.1µM*	-14.1%	-9.5%	15.2%	-15.2%	i
O=C(CSc1ncc2c(n1)-c1ccccc1N(Cc1ccc(F)cc1)S2(=O)=O)NCCc1ccccc1	i	-5.5%	nt	2.6%	nt	i
Cn1c(C(=O)Nc2ccccc2)cc2sccc21	i	2.4%	6.4%	12.6µM*	7.1%	i
CCc1sc(C(=O)Nc2nc(C)cs2)cc1C	i	-2.1%	-24.3%	20µM*	-5.6%	i
